# Tested on: Plasmodium falciparum
# Assay: GSK_TCMDC: Inhibition of Plasmodium falciparum Dd2 in whole red blood cells, using parasite LDH activity as an index of growth. Test compounds present at 2uM
# Format: functional
row,SMILES,Inhibition [%]
1,CCN(CCO)CCc1cccc(Nc2nccc(-c3c(-c4ccc(NC(=O)C(C)(C)C)cc4)nn4ccccc34)n2)c1.Cl,96
2,Cc1ccc(C(=O)Nc2ccc(Nc3ccnc4cc(-c5ccccn5)ccc34)cc2O)cc1.Cl,100
3,Cc1cccc(-c2cc3cc(Nc4ccnc5cc(-c6nccs6)ccc45)ccc3[nH]2)c1.Cl,100
4,COc1cccc(-c2ccc3c(-c4cccc(S(C)(=O)=O)c4)cnc(N)c3c2)c1,21
5,Cc1cccc(CNc2nc(C)cc(N[C@@H](Cc3ccccc3)C(=O)NCc3cccc(F)c3)n2)c1.O=C(O)C(F)(F)F,82
6,Cc1cc(NC(=O)c2cccs2)ccc1OC1CCN(Cc2ccc(C#N)cc2)C1.O=C(O)C(F)(F)F (centres undefined),61
7,C=C[C@]1(C)C[C@@H](OC(=O)CNC[C@@H](O)CN2C[C@H](c3ccnc4ccc(OC)nc34)OC2=O)[C@@]2(C)[C@@H]3C(=O)CC[C@@]3(CC[C@@H]2C)[C@@H](C)[C@@H]1O,82
8,COc1cccc(Nc2nccc(NCC(O)c3cccc(C(F)(F)F)c3)n2)c1 (centres undefined),27
9,CCCCCCNC(=O)C1Cc2c([nH]c3cc(Cl)ccc23)C2(CCN(Cc3ccccc3)CC2)N1 (centres undefined),56
10,COc1c(C2CCN(CCCCNC(=O)c3ccc(-c4ccc(C(=O)C(F)(F)F)cc4)cc3)CC2)ccc2c1CCCC2,33
11,N#Cc1cccc(CN2CCCN(Cc3cccc(C(=O)Nc4ccc(Cl)cc4)c3)CC2)c1.O=C(O)C(F)(F)F,9
12,COc1ccc(-c2cnc3ccc(NCc4ccc(S(N)(=O)=O)cc4)nn23)cc1,99
13,CN1CCN(c2ccc(Nc3c(C(N)=O)cnc4cc(-c5ccoc5)ccc34)cc2)CC1.Cl,99
14,COc1ccc(Nc2nc(NC3CCCC3)cc(-c3ccc(OC)cc3)n2)cc1,15
15,CC(C)c1ccc(NC(=O)c2ccc(NCCCN(C)Cc3ccccc3)c([N+](=O)[O-])c2)cc1,35
16,O=C(Cn1c(CCc2cccc(F)c2F)cc(=O)c2ccccc21)N(Cc1ccc(-c2ccc(C(F)(F)F)cc2)cc1)C1CCN(CCN2CCOCC2)CC1.O=C(O)C(O)C(O)C(=O)O,41
17,CCOc1cccc2nc(NCCCNCc3ccc(Cl)c(Cl)c3)cc(NCCCNCc3ccc(Cl)c(Cl)c3)c12,58
18,O=C(Nc1ccc(C(=O)Oc2ccc3ccccc3c2)cc1)N[C@@H](Cc1ccc(O)cc1)C(=O)NC1CCN(Cc2ccc(O)cc2)C1.O=C(O)C(F)(F)F (some centres undefined),1
19,COC(=O)C(Cc1ccccc1)C(CSCc1ccc(OC)cc1)C(=O)N[C@@H](C(=O)OC(C)(C)C)c1ccc(C(C)(C)C)cc1 (some centres undefined),44
20,Cc1cc(N[C@@H](Cc2ccccc2)C(=O)NCCOc2ccccc2)nc(NCc2ccccc2C)n1.O=C(O)C(F)(F)F,80

row,SMILES,Inhibition [%]
1,Br.CCCC1N=C(N)N=C(N)N1c1ccc(CC)cc1 (centres undefined),4
2,Cl.N#Cc1ccc2c(c1)CCN(CCC1CCC(NC(=O)/C=C/c3nc4ccccc4s3)CC1)CC2 (centres undefined),0
3,CCN(CC)CCNc1ccnc2[nH]c3ccc(Cl)cc3c12,92
4,CCN1CCC(N(Cc2ccc(-c3ccc(C(F)(F)F)cc3)cc2)C(=O)Cn2c(SCc3cccc(F)c3F)cc(=O)c3ccccc32)C1.O=C(O)C(O)C(O)C(=O)O (centres undefined),91
5,Br.Nc1ccc(-c2csc(Nc3ccncc3)n2)cc1,50
6,Cc1[nH]n(-c2cccc(C(F)(F)F)c2)c(=O)c1-c1ccc(Cl)cc1,25
7,CCN1CCN(c2cc(C)c3cc(NC(=O)c4ccc(Br)o4)ccc3n2)CC1,13
8,CCC(C)NS(=O)(=O)c1ccc2nc(Nc3cccc(SC)c3)n(C(C)C(C)C)c2c1 (centres undefined),70
9,C=C(C)CSc1nc2c(c(=O)n1Cc1ccco1)C1(CCCCC1)Cc1ccccc1-2,68
10,CC1CCc2sc(-c3nnc(SC(C)C(=O)NC4CC4)o3)cc2C1 (centres undefined),69
11,CCNc1c2ccc(Cl)cc2nc2ccc(OC)cc12.Cl,100
12,COc1ccc(CCN(C)CCOc2ccc(NC(=O)c3cc(SC)cc4c(=O)c5ccccc5[nH]c34)cc2)cc1OC,44
13,Cc1cc(Cl)c(S(=O)(=O)NC2CCCC2)cc1OCC(=O)NC1CCCCC1,91
14,Cc1ccc(C(=O)N2CCc3cc4nccc(N5CCN6CCC[C@H]6C5)c4cc32)cc1,13
15,CCCCCC(C)N/C(=N/c1ccccc1Br)Nc1ccc([N+](=O)[O-])cc1O (centres undefined),98
16,COC(=O)c1ccc(NC(=O)Nc2ccc(Cn3ncc(N4CCCNCC4)c(Cl)c3=O)cc2)cc1.O=C(O)C(F)(F)F,43
17,Cl.NCCCCc1c(-c2ccc(Cl)c(Cl)c2)[nH]c2ccc(Cl)cc12,20
18,CCCNC(=O)c1ccc(N2CCC(c3ccccc3C)CC2)nc1.O=C(O)C(F)(F)F,80
19,CCCCCCCN1CC[C@@H](CCCc2ccnc3ccc(OC)cc23)[C@@H](CCN)C1.O=C(O)C(=O)O,11

# — ChEMBL document CHEMBL1157539, “Thousands of chemical starting points for antimalarial lead identification” (Nature, 2010)
